This is an account of results in PMC11006913.

Residue numbers refer to the chain shown, from its start.

Experiment in all cases: PBM; 200 nM protein, PBS
Settings in all cases: dsDNA, one strand shown

Test [1] addresses HOXA4 (Homo sapiens, UniProt Q00056 201-287, W262R).
In test [2] the target is T1, PAX4 (Homo sapiens, UniProt O43316 9-242, R200K).
T1 sequence: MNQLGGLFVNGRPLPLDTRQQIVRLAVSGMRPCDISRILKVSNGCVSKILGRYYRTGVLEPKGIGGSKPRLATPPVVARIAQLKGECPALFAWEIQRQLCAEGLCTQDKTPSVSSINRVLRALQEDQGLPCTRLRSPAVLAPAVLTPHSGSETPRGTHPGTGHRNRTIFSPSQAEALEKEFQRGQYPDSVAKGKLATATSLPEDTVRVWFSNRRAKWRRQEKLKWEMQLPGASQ

Test [3] deals with PRRX1 (Homo sapiens, UniProt P54821 80-166, F113S).
Test [4] has as its target T2, PAX4 (Homo sapiens, UniProt O43316 9-242).
T2 sequence: T1 sequence with K192R

The target in test [5] is HOXA4 (Homo sapiens, UniProt Q00056 201-287, R217L).
The target in test [6] is MSX2 (Homo sapiens, UniProt P35548 130-214, R199I).
For test [7], the target named is T3, PAX4 (Homo sapiens, UniProt O43316 9-242, R200Q).
T3 sequence: T1 sequence with K192Q

Test [8] concerns the target T4, PAX4 (Homo sapiens, UniProt O43316 9-242, F177V).
T4 sequence: T1 sequence with F169V, K192R

The target of test [9] is HOXA4 (Homo sapiens, UniProt Q00056 201-287).
Test [10] deals with MSX2 (Homo sapiens, UniProt P35548 130-214).
Test [11] concerns the target T5, PAX4 (Homo sapiens, UniProt O43316 9-242, F177Y).
T5 sequence: T1 sequence with F169Y, K192R

Test [12] has as its target MSX2 (Homo sapiens, UniProt P35548 130-214, F161Y).
Test [13] deals with T6, PAX4 (Homo sapiens, UniProt O43316 9-242, R227W).
T6 sequence: T1 sequence with K192R, R219W

The target of test [14] is HOXA4 (Homo sapiens, UniProt Q00056 201-287, W262F).
Test [15] addresses PRRX1 (Homo sapiens, UniProt P54821 80-166).
For test [16], the target named is HOXC10 (Homo sapiens, UniProt Q9NYD6 254-340).
Test [17] has as its target HOXC10 (Homo sapiens, UniProt Q9NYD6 254-340, K271E).
A further test concerns the target T7, NKX2-6 (Homo sapiens, UniProt A6NCS4 118-204, R150C).
T7 sequence: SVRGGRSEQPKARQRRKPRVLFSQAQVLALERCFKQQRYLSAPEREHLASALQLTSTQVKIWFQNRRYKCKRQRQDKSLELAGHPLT

Test [18] deals with HOXD13 (Homo sapiens, UniProt P35453 263-343, T313R).
Test [19] has as its target HOXD13 (Homo sapiens, UniProt P35453 263-343).
Test [20] addresses HOXD13 (Homo sapiens, UniProt P35453 263-343, T313A).
Test [21] deals with HOXC9 (Homo sapiens, UniProt P31274 178-260, K195R).
For test [22], the target named is ALX4 (Homo sapiens, UniProt Q9H161 200-286).
Test [23] concerns the target ALX4 (Homo sapiens, UniProt Q9H161 200-286, Q225E).
Test [24] concerns the target HOXC9 (Homo sapiens, UniProt P31274 178-260).
Test [25] deals with HOXC9 (Homo sapiens, UniProt P31274 178-260, R193K).
Test [26] has as its target HOXC9 (Homo sapiens, UniProt P31274 178-260, R222W).
For test [27], the target named is VAX1 (Homo sapiens, UniProt Q5SQQ9 86-172).
The target in test [28] is VAX1 (Homo sapiens, UniProt Q5SQQ9 86-172, T142I).
Test [29] concerns the target VAX1 (Homo sapiens, UniProt Q5SQQ9 86-172, K157R).
Test [30] has as its target T8, SIX6 (Homo sapiens, UniProt O95475 114-200, L167I).
T8 sequence: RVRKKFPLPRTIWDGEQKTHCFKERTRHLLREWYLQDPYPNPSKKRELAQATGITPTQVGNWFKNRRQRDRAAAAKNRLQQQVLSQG

Test [31] deals with T9, SIX6 (Homo sapiens, UniProt O95475 114-200, T139Q).
T9 sequence: T8 sequence with T26Q, I54L

Sequence of HOXA4 (Homo sapiens, UniProt Q00056 201-287, W262F) (Q00056 201-287 W262F): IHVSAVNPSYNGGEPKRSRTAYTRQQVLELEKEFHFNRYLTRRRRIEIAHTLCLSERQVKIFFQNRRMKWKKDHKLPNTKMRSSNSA
Sequence of HOXA4 (Homo sapiens, UniProt Q00056 201-287, W262R) (Q00056 201-287 W262R): as the sequence (Q00056 201-287 W262F) above, with F62R counted along it
Sequence of HOXA4 (Homo sapiens, UniProt Q00056 201-287, R217L) (Q00056 201-287 R217L): as the sequence (Q00056 201-287 W262F) above, with R17L, F62W counted along it
Sequence of PRRX1 (Homo sapiens, UniProt P54821 80-166) (P54821 80-166): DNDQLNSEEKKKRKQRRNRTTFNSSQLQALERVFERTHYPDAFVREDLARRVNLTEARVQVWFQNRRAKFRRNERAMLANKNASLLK
Sequence of PRRX1 (Homo sapiens, UniProt P54821 80-166, F113S) (P54821 80-166 F113S): as the sequence (P54821 80-166) above, with F34S counted along it
Sequence of HOXA4 (Homo sapiens, UniProt Q00056 201-287) (Q00056 201-287): as the sequence (Q00056 201-287 W262F) above, with F62W counted along it
Sequence of MSX2 (Homo sapiens, UniProt P35548 130-214, R199I) (P35548 130-214 R199I): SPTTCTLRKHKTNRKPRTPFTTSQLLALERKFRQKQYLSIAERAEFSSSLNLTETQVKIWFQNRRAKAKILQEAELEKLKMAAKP
Sequence of HOXC10 (Homo sapiens, UniProt Q9NYD6 254-340) (Q9NYD6 254-340): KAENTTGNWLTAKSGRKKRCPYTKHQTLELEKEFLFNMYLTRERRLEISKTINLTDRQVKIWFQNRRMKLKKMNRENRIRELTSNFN
Sequence of MSX2 (Homo sapiens, UniProt P35548 130-214, F161Y) (P35548 130-214 F161Y): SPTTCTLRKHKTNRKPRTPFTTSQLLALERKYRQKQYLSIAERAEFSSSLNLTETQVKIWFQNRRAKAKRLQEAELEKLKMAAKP
Sequence of MSX2 (Homo sapiens, UniProt P35548 130-214) (P35548 130-214): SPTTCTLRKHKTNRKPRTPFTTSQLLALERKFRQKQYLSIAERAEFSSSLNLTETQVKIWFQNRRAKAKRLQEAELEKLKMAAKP
Sequence of HOXC10 (Homo sapiens, UniProt Q9NYD6 254-340, K271E) (Q9NYD6 254-340 K271E): as the sequence (Q9NYD6 254-340) above, with K18E counted along it
Sequence of HOXD13 (Homo sapiens, UniProt P35453 263-343) (P35453 263-343): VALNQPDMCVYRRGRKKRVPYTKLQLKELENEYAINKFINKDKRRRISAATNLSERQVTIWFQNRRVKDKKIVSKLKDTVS
Sequence of HOXC9 (Homo sapiens, UniProt P31274 178-260, K195R) (P31274 178-260 K195R): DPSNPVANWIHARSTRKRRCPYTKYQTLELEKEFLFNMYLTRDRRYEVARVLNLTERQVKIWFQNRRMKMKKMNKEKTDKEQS
Sequence of ALX4 (Homo sapiens, UniProt Q9H161 200-286, Q225E) (Q9H161 200-286 Q225E): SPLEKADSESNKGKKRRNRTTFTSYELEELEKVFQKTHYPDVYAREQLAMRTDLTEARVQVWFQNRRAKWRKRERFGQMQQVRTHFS
Sequence of HOXD13 (Homo sapiens, UniProt P35453 263-343, T313A) (P35453 263-343 T313A): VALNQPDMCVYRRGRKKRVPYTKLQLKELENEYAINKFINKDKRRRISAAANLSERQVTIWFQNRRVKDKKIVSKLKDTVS
Sequence of VAX1 (Homo sapiens, UniProt Q5SQQ9 86-172, T142I) (Q5SQQ9 86-172 T142I): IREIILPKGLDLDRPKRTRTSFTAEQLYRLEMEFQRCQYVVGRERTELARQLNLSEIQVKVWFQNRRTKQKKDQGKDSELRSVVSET
Sequence of HOXD13 (Homo sapiens, UniProt P35453 263-343, T313R) (P35453 263-343 T313R): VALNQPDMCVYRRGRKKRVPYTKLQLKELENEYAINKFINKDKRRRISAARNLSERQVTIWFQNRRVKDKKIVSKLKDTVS
Sequence of HOXC9 (Homo sapiens, UniProt P31274 178-260, R193K) (P31274 178-260 R193K): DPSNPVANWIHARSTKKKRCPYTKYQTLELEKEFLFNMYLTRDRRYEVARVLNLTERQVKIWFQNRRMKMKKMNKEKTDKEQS
Sequence of VAX1 (Homo sapiens, UniProt Q5SQQ9 86-172) (Q5SQQ9 86-172): as the sequence (Q5SQQ9 86-172 T142I) above, with I57T counted along it
Sequence of VAX1 (Homo sapiens, UniProt Q5SQQ9 86-172, K157R) (Q5SQQ9 86-172 K157R): as the sequence (Q5SQQ9 86-172 T142I) above, with I57T, K72R counted along it
Sequence of HOXC9 (Homo sapiens, UniProt P31274 178-260) (P31274 178-260): as the sequence (P31274 178-260 R193K) above, with K16R counted along it
Sequence of HOXC9 (Homo sapiens, UniProt P31274 178-260, R222W) (P31274 178-260 R222W): as the sequence (P31274 178-260 R193K) above, with K16R, R45W counted along it
Sequence of ALX4 (Homo sapiens, UniProt Q9H161 200-286) (Q9H161 200-286): as the sequence (Q9H161 200-286 Q225E) above, with E26Q counted along it

As for TAATTTGA, the binding signal with HOXA4 [1] is 10.4 upbm affinity estimate (log intensity, higher = more binding, comparable within an allelic series); in the test with PAX4 [2], 11.7 upbm affinity estimate (log intensity, higher = more binding, comparable within an allelic series); in the test with PRRX1 [3] it was 10.7 upbm affinity estimate (log intensity, higher = more binding, comparable within an allelic series); with PAX4 [4] it was 12.2 upbm affinity estimate (log intensity, higher = more binding, comparable within an allelic series); with HOXA4 [5], 11.4 upbm affinity estimate (log intensity, higher = more binding, comparable within an allelic series); with MSX2 [6], 12.2 upbm affinity estimate (log intensity, higher = more binding, comparable within an allelic series). Moreover, the binding signal in the test with PAX4 [7] is 11.9 upbm affinity estimate (log intensity, higher = more binding, comparable within an allelic series); in the test with PAX4 [8], 10.5 upbm affinity estimate (log intensity, higher = more binding, comparable within an allelic series); with HOXA4 [9], 12.8 upbm affinity estimate (log intensity, higher = more binding, comparable within an allelic series); with MSX2 [10], 13.4 upbm affinity estimate (log intensity, higher = more binding, comparable within an allelic series); with PAX4 [11], 10.9 upbm affinity estimate (log intensity, higher = more binding, comparable within an allelic series); with MSX2 [12] it was 13 upbm affinity estimate (log intensity, higher = more binding, comparable within an allelic series). Also, the binding signal with PAX4 [13] was 10.9 upbm affinity estimate (log intensity, higher = more binding, comparable within an allelic series); with HOXA4 [14] it was 10.8 upbm affinity estimate (log intensity, higher = more binding, comparable within an allelic series); with PRRX1 [15] it was 13.2 upbm affinity estimate (log intensity, higher = more binding, comparable within an allelic series).
As to GAGGTTGC, the binding signal was 9.8 upbm affinity estimate (log intensity, higher = more binding, comparable within an allelic series) in the test with HOXA4 [1]; 9.94 upbm affinity estimate (log intensity, higher = more binding, comparable within an allelic series) in the test with HOXC10 [16]; 9.19 upbm affinity estimate (log intensity, higher = more binding, comparable within an allelic series) in the test with PRRX1 [3]; 9.7 upbm affinity estimate (log intensity, higher = more binding, comparable within an allelic series) with HOXA4 [5]; 9.69 upbm affinity estimate (log intensity, higher = more binding, comparable within an allelic series) with HOXA4 [9]; 9.96 upbm affinity estimate (log intensity, higher = more binding, comparable within an allelic series) with HOXC10 [17]. Further, the binding signal with HOXA4 [14] is 9.89 upbm affinity estimate (log intensity, higher = more binding, comparable within an allelic series); with PRRX1 [15], 8.94 upbm affinity estimate (log intensity, higher = more binding, comparable within an allelic series).
On to CCCCAGGC, for which the binding signal with HOXA4 [1] was 9.71 upbm affinity estimate (log intensity, higher = more binding, comparable within an allelic series); with PRRX1 [3], 9.11 upbm affinity estimate (log intensity, higher = more binding, comparable within an allelic series); with HOXA4 [5] it was 9.7 upbm affinity estimate (log intensity, higher = more binding, comparable within an allelic series); in the test with NKX2-6, 9.25 upbm affinity estimate (log intensity, higher = more binding, comparable within an allelic series); in the test with HOXD13 [18] it was 9.43 upbm affinity estimate (log intensity, higher = more binding, comparable within an allelic series); in the test with HOXD13 [19] it was 9.37 upbm affinity estimate (log intensity, higher = more binding, comparable within an allelic series). Besides, the binding signal with HOXA4 [9] was 9.62 upbm affinity estimate (log intensity, higher = more binding, comparable within an allelic series); in the test with HOXD13 [20], 9.53 upbm affinity estimate (log intensity, higher = more binding, comparable within an allelic series); with HOXA4 [14], 9.76 upbm affinity estimate (log intensity, higher = more binding, comparable within an allelic series); with PRRX1 [15] it was 9.25 upbm affinity estimate (log intensity, higher = more binding, comparable within an allelic series).
In the case of GCCTCCCA, the binding signal in the test with HOXA4 [1] was 9.78 upbm affinity estimate (log intensity, higher = more binding, comparable within an allelic series); in the test with HOXC9 [21] it was 9.58 upbm affinity estimate (log intensity, higher = more binding, comparable within an allelic series); in the test with ALX4 [22] it was 8.34 upbm affinity estimate (log intensity, higher = more binding, comparable within an allelic series); with ALX4 [23], 8.34 upbm affinity estimate (log intensity, higher = more binding, comparable within an allelic series); with HOXA4 [5] it was 9.83 upbm affinity estimate (log intensity, higher = more binding, comparable within an allelic series); with HOXC9 [24], 9.69 upbm affinity estimate (log intensity, higher = more binding, comparable within an allelic series). Moreover, the binding signal with HOXC9 [25] was 9.59 upbm affinity estimate (log intensity, higher = more binding, comparable within an allelic series); in the test with HOXA4 [9], 9.75 upbm affinity estimate (log intensity, higher = more binding, comparable within an allelic series); with HOXC9 [26], 9.65 upbm affinity estimate (log intensity, higher = more binding, comparable within an allelic series); in the test with HOXA4 [14], 9.77 upbm affinity estimate (log intensity, higher = more binding, comparable within an allelic series).
Consider CGCGCGCG, for which the binding signal with HOXA4 [1] was 9.91 upbm affinity estimate (log intensity, higher = more binding, comparable within an allelic series); in the test with HOXC10 [16], 10.1 upbm affinity estimate (log intensity, higher = more binding, comparable within an allelic series); in the test with HOXA4 [5] it was 9.88 upbm affinity estimate (log intensity, higher = more binding, comparable within an allelic series); with MSX2 [6] it was 9.61 upbm affinity estimate (log intensity, higher = more binding, comparable within an allelic series); in the test with HOXA4 [9] it was 9.94 upbm affinity estimate (log intensity, higher = more binding, comparable within an allelic series); with HOXC10 [17], 10 upbm affinity estimate (log intensity, higher = more binding, comparable within an allelic series). Further, the binding signal with MSX2 [10] was 9.53 upbm affinity estimate (log intensity, higher = more binding, comparable within an allelic series); in the test with VAX1 [27], 7.34 upbm affinity estimate (log intensity, higher = more binding, comparable within an allelic series); with MSX2 [12], 9.52 upbm affinity estimate (log intensity, higher = more binding, comparable within an allelic series); with VAX1 [28], 7.38 upbm affinity estimate (log intensity, higher = more binding, comparable within an allelic series); with HOXA4 [14] it was 10.1 upbm affinity estimate (log intensity, higher = more binding, comparable within an allelic series); in the test with VAX1 [29], 7.37 upbm affinity estimate (log intensity, higher = more binding, comparable within an allelic series).
As to AGTGATCC, the binding signal with SIX6 [30] is 11.1 upbm affinity estimate (log intensity, higher = more binding, comparable within an allelic series); with SIX6 [31], 11.2 upbm affinity estimate (log intensity, higher = more binding, comparable within an allelic series).
